Experiment [1] is described as follows: NCI Yeast Anticancer Drug Screen. Data for the rad50 strain (AID 155).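 Further: 0% = growth of vehicle-only cultures of the same strain.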 Particulars: S. cerevisiae rad50 strain growth inhibition, stronger effect = higher value. Put shortly: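 Genetically altered yeast (DNA repair pathway); compound treatment; growth inhibition vs vehicle ctrl.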
Experiment [2] can be described thus: NCI Yeast Anticancer Drug Screen. Data for the mec2-1 strain (AID 157). Particulars: S. cerevisiae mec2-1 strain, stronger effect = higher value. The method, boiled down: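 Yeast mec2-1 mutant treated with compound. Readout: growth inhibition vs vehicle controls.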
The nature of experiment [3]: NCI Yeast Anticancer Drug Screen. Data for the sgs1 mgt1 strain (AID 161).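 Further: 0% = growth of cultures given vehicle only.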 Particulars: S. cerevisiae sgs1 mgt1 strain, stronger effect = higher value. The method, boiled down:
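Genetically altered yeast, compound exposure, growth inhibition relative to vehicle.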

Experiment [4] is described as follows: NCI Yeast Anticancer Drug Screen. Data for the cln2 rad14 strain (AID 165).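 Further: 0% = growth equal to vehicle treated cultures.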 Particulars: S. cerevisiae cln2 rad14 strain, stronger effect = higher value. Put shortly: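 cln2 rad14 yeast strain; compound exposure; growth inhibition read vs vehicle controls.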
Experiment [5] can be described thus: NCI Yeast Anticancer Drug Screen. Data for the bub3 strain (AID 167). Particulars: S. cerevisiae bub3 mutant strain, stronger effect = higher value. Put shortly:
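Yeast carrying a defined mutation is treated with each compound, and growth is compared with that of vehicle-exposed cells to give inhibition.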

A short description of experiment [6]: NCI Yeast Anticancer Drug Screen. Data for the mlh1 rad18 strain (AID 175). Conditions: S. cerevisiae mlh1 rad18 strain growth inhibition, stronger effect = higher value. Put shortly: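 Yeast w/ defined DNA-repair lesions; compound exposure; growth vs vehicle controls → % inhibition.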
Setting [7] is: at 5.0 µM (retest, dose inferred, filed as 0.5).
Setting [8] is: at 50.0 µM (retest, dose inferred, filed as 5.0).

Consider ten molecules from PubChem BioAssay (NCI).

Compounds without any hit were thinned out: in the full panel of roughly 79,000, 15% have a hit. Unmarked numbers belong to inactive results. The source made the active and inactive calls. No stated cut-off is given here; in the data, active means growth inhibition above about 70%; inactive means the rest.

For `Sc1ccccc1.[Ag]`, the growth inhibition in experiment [1] (setting [7]) is 27%; in experiment [1] (setting [8]) it was 97% (active); in experiment [1] (at 50.0 µM), 98.5% (active); in experiment [2] (setting [7]), 58%; in experiment [2] (setting [8]), 99% (active); in experiment [2] (at 50.0 µM), 98.8% (active). The growth inhibition in experiment [3] (setting [7]) is 49%; in experiment [3] (setting [8]) it was 98% (active); in experiment [3] (at 50.0 µM) it was 99% (active); in experiment [4] (setting [7]) it was 20%; in experiment [4] (setting [8]), 97% (active); in experiment [4] (at 50.0 µM) it was 98.1% (active). Also, the growth inhibition in experiment [5] (setting [7]) was 56%; in experiment [5] (setting [8]), 97% (active); in experiment [5] (at 50.0 µM), 97.9% (active); in experiment [6] (setting [7]) it was 49%; in experiment [6] (setting [8]), 97% (active); in experiment [6] (at 50.0 µM) it was 98.3% (active).

Consider `CC(=O)[O-].CC(=O)[O-].O=C(N/N=C/c1cc(Cl)cc(Cl)c1[OH2+])c1ccncc1.[Zn+2]`, for which the growth inhibition in experiment [1] (setting [7]) is 4%; in experiment [1] (setting [8]) it was 9%; in experiment [1] (at 50.0 µM), 31%; in experiment [2] (setting [7]) it was -1%; in experiment [2] (setting [8]), 11%; in experiment [2] (at 50.0 µM), 48.4%. Moreover, the growth inhibition in experiment [3] (setting [7]) was 7%; in experiment [3] (setting [8]), 30%; in experiment [3] (at 50.0 µM), 60.8%; in experiment [4] (setting [7]), 0%; in experiment [4] (setting [8]) it was -4%; in experiment [4] (at 50.0 µM), 38%. For the same molecule, the growth inhibition in experiment [5] (setting [7]) was 1%; in experiment [5] (setting [8]), 10%; in experiment [5] (at 50.0 µM) it was 32.6%; in experiment [6] (setting [7]), 2%; in experiment [6] (setting [8]), 11%; in experiment [6] (at 50.0 µM) it was 70% (active).

Consider `C[n+]1c(/C=C/c2ccc(O)c3ccccc23)[se]c2ccccc21`, for which the growth inhibition is -3% in experiment [1] (setting [7]); 78% (active) in experiment [1] (setting [8]); 84.8% (active) in experiment [1] (at 50.0 µM); -13% in experiment [2] (setting [7]); 40% in experiment [2] (setting [8]); 47.4% in experiment [2] (at 50.0 µM). Also, the growth inhibition in experiment [3] (setting [7]) is -24%; in experiment [3] (setting [8]), 76% (active); in experiment [3] (at 50.0 µM), 87.1% (active); in experiment [4] (setting [7]), -2%; in experiment [4] (setting [8]), 16%; in experiment [4] (at 50.0 µM), 41.2%. The growth inhibition in experiment [5] (setting [7]) was -5%; in experiment [5] (setting [8]), 20%; in experiment [5] (at 50.0 µM), 74.6% (active); in experiment [6] (setting [7]) it was 13%; in experiment [6] (setting [8]), 81% (active); in experiment [6] (at 50.0 µM), 78.9% (active).

Regarding `CC(=O)OC1=CC2=CC[C@H]3[C@@H]4CCC(=O)[C@@]4(C)CC(=O)[C@]3(S)[C@@]2(C)CC1`, the growth inhibition in experiment [1] (setting [7]) is 14%; in experiment [1] (setting [8]) it was 18%; in experiment [1] (at 50.0 µM), 77.5% (active); in experiment [2] (setting [7]), 3%; in experiment [2] (setting [8]) it was 8%; in experiment [2] (at 50.0 µM), 25.5%. Moreover, the growth inhibition is 8% in experiment [3] (setting [7]); -20% in experiment [3] (setting [8]); -4.4% in experiment [3] (at 50.0 µM); -16% in experiment [4] (setting [7]); -70% in experiment [4] (setting [8]); -15.7% in experiment [4] (at 50.0 µM). Moreover, the growth inhibition in experiment [5] (setting [7]) is -8%; in experiment [5] (setting [8]), -3%; in experiment [5] (at 50.0 µM), 60.6%; in experiment [6] (setting [7]) it was -13%; in experiment [6] (setting [8]), 11%; in experiment [6] (at 50.0 µM) it was 54.1%.

For the molecule `COCC(C#N)NC1CC(OC2CC(O)(C(=O)CO)Cc3c(O)c4c(c(O)c32)C(=O)c2c(OC)cccc2C4=O)OC(C)C1O` (stereo not given), the growth inhibition is 63% in experiment [1] (setting [7]); 97% (active) in experiment [1] (setting [8]); 91.3% (active) in experiment [1] (at 50.0 µM); 29% in experiment [2] (setting [7]); 98% (active) in experiment [2] (setting [8]); 89% (active) in experiment [2] (at 50.0 µM). Also, the growth inhibition in experiment [3] (setting [7]) is 52%; in experiment [3] (setting [8]) it was 98% (active); in experiment [3] (at 50.0 µM), 90.2% (active); in experiment [4] (setting [7]), 39%; in experiment [4] (setting [8]), 96% (active); in experiment [4] (at 50.0 µM), 88.7% (active). Besides, the growth inhibition is 43% in experiment [5] (setting [7]); 98% (active) in experiment [5] (setting [8]); 92.1% (active) in experiment [5] (at 50.0 µM); 44% in experiment [6] (setting [7]); 97% (active) in experiment [6] (setting [8]); 89.8% (active) in experiment [6] (at 50.0 µM).

Regarding `CCCCCCCCc1ccc(OCCN(CCCl)CCCl)cc1`, the growth inhibition in experiment [1] (setting [7]) is 3%; in experiment [1] (setting [8]) it was 99% (active); in experiment [1] (at 50.0 µM) it was 98.7% (active); in experiment [2] (setting [7]), -23%; in experiment [2] (setting [8]) it was 100% (active); in experiment [2] (at 50.0 µM), 99.4% (active). For the same molecule, the growth inhibition is -130% in experiment [3] (setting [7]); 99% (active) in experiment [3] (setting [8]); 99.1% (active) in experiment [3] (at 50.0 µM); -2% in experiment [4] (setting [7]); 99% (active) in experiment [4] (setting [8]); 99.3% (active) in experiment [4] (at 50.0 µM). Besides, the growth inhibition in experiment [5] (setting [7]) was -4%; in experiment [5] (setting [8]), 99% (active); in experiment [5] (at 50.0 µM) it was 99.2% (active); in experiment [6] (setting [7]), 4%; in experiment [6] (setting [8]), 99% (active); in experiment [6] (at 50.0 µM), 99.2% (active).

Turning to `CN(C)C(=S)Nc1nnc(NC23CC4CC(CC(C4)C2)C3)s1`, the growth inhibition is -1% in experiment [1] (setting [7]); 61% in experiment [1] (setting [8]); 96.7% (active) in experiment [1] (at 50.0 µM); -29% in experiment [2] (setting [7]); 89% (active) in experiment [2] (setting [8]); 96.2% (active) in experiment [2] (at 50.0 µM). Further, the growth inhibition in experiment [3] (setting [7]) is 15%; in experiment [3] (setting [8]), 60%; in experiment [3] (at 50.0 µM), 97.8% (active); in experiment [4] (setting [7]), -22%; in experiment [4] (setting [8]) it was 94% (active); in experiment [4] (at 50.0 µM), 95.6% (active). Also, the growth inhibition in experiment [5] (setting [7]) is 3%; in experiment [5] (setting [8]), 96% (active); in experiment [5] (at 50.0 µM) it was 93% (active); in experiment [6] (setting [7]), -2%; in experiment [6] (setting [8]) it was 48%; in experiment [6] (at 50.0 µM), 97% (active).

Regarding `[Cl][Pt][Cl].c1ccc([AsH](CC[AsH](c2ccccc2)c2ccccc2)c2ccccc2)cc1`, the growth inhibition in experiment [1] (setting [7]) is 99% (active); in experiment [1] (setting [8]), 99% (active); in experiment [1] (at 50.0 µM), 98.8% (active); in experiment [2] (setting [7]) it was 99% (active); in experiment [2] (setting [8]) it was 99% (active); in experiment [2] (at 50.0 µM), 99.4% (active). Besides, the growth inhibition is 99% (active) in experiment [3] (setting [7]); 99% (active) in experiment [3] (setting [8]); 98.8% (active) in experiment [3] (at 50.0 µM); 98% (active) in experiment [4] (setting [7]); 98% (active) in experiment [4] (setting [8]); 98.6% (active) in experiment [4] (at 50.0 µM). Moreover, the growth inhibition in experiment [5] (setting [7]) is 99% (active); in experiment [5] (setting [8]), 99% (active); in experiment [5] (at 50.0 µM) it was 99.2% (active); in experiment [6] (setting [7]), 99% (active); in experiment [6] (setting [8]), 99% (active); in experiment [6] (at 50.0 µM), 99.2% (active).

In the case of `NCCNCCN1CC1`, the growth inhibition in experiment [1] (setting [7]) is -2%; in experiment [1] (setting [8]), 0%; in experiment [1] (at 50.0 µM) it was 64.9%; in experiment [2] (setting [7]), 1%; in experiment [2] (setting [8]), 1%; in experiment [2] (at 50.0 µM), 0.35%. The growth inhibition is 1% in experiment [3] (setting [7]); -1% in experiment [3] (setting [8]); 39.9% in experiment [3] (at 50.0 µM); -2% in experiment [4] (setting [7]); -3% in experiment [4] (setting [8]); 19.1% in experiment [4] (at 50.0 µM). Besides, the growth inhibition is -1% in experiment [5] (setting [7]); -6% in experiment [5] (setting [8]); 33% in experiment [5] (at 50.0 µM); -1% in experiment [6] (setting [7]); -1% in experiment [6] (setting [8]); 40% in experiment [6] (at 50.0 µM).

With `CC(C)CCC1(CCSC(=O)S)C(=O)NC(=O)NC1=O`, the growth inhibition is -4% in experiment [1] (setting [7]); 77% (active) in experiment [1] (setting [8]); 85.3% (active) in experiment [1] (at 50.0 µM); 0% in experiment [2] (setting [7]); 62% in experiment [2] (setting [8]); 8.3% in experiment [2] (at 50.0 µM). Moreover, the growth inhibition in experiment [3] (setting [7]) is 4%; in experiment [3] (setting [8]), 67%; in experiment [3] (at 50.0 µM), 25.8%; in experiment [4] (setting [7]), -4%; in experiment [4] (setting [8]) it was 21%; in experiment [4] (at 50.0 µM), -37.2%. The growth inhibition in experiment [5] (setting [7]) was -4%; in experiment [5] (setting [8]), 65%; in experiment [5] (at 50.0 µM), 19.8%; in experiment [6] (setting [7]) it was -8%; in experiment [6] (setting [8]), 70% (active); in experiment [6] (at 50.0 µM), 30.8%.
